Bioassay records as filed in PubChem BioAssay.
Tau fibril FP: inhibitors of human tau fibril formation | P10636 | K18 P301L tau heparin fibrillization, Alexa594 FP, 6 h | Potency, µM (doses to about 57.7 µM), for inactives: at the highest dose activity, negative = inhibition, usual class: inhibitors | actives 0.39% (n = 280,000); note: potency is the fitted concentration of half-maximal effect; nearly all actives have a fitted effect of over 55% in size
Target sequence (P10636 561-689 P618L limits assumed): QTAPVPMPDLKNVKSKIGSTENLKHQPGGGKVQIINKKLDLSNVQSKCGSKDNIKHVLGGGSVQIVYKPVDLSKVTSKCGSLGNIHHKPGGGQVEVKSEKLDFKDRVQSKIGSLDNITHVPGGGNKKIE
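Quantitative HTS format: compounds meet 15 uM recombinant K18 P301L tau and Alexa 594-tau tracer in 100 mM sodium acetate pH 7; 20 uM heparin triggers fibrillization at 37 C over 6 hr; FP gives the signal.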
Tau ThT inhib: tau fibrillization inhibition (ThT binding). Potency, µM (titrated, usually from 57.4 µM), for the others: at the top dose activity, negative = inhibition, hits mostly inhibitors. AID 1460. recombinant tau K18 P301L, heparin-induced fibrillization, ThT fluorescence. actives 2.1% (n = 270,000). P10636; note: potency is the fitted concentration of half-maximal effect; nearly all actives have a fitted effect of over 55% in size
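Using a mix of unlabeled (15 uM) and Alexa 594-labeled (0.24 uM) tau K18 P301L, heparin-triggered fibrillization over 6 hr at 37 C was scored by ThT fluorescence.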
Coupling enz: coupling enzyme interference in Giardia aldolase counter-screen. coupling enzyme system counterscreen, AmpLite Red fluorescence. activity change, negative = inhibition, % at 58.2 µM, hits read low. actives 0.67% (n = 290,000). AID 2472; in the data active = activity change below about -30%
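Final compound at 57.5 uM, incubated 10 min at RT with coupling enzyme reagent (glyceraldehyde-3-phosphate), then 20 min with substrate and AmpLite Red detection. Fluorescence read at 525/598 nm; tests interference with the coupling assay, not aldolase inhibition.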
Tau fluor counter: counter-screen for tau fibril formation inhibitors; tau K18 P301L (four-repeat tau fragment) Alexa594 fluorescence, heparin fibrillization; Potency, µM (titrated, usually from 57.7 µM), without a hit: at the highest dose activity change, negative = decrease; actives 0.93% (n = 280,000); AID 1463; note: potency is the fitted concentration of half-maximal effect; nearly all actives have a fitted effect of over 55% in size
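Human K18 P301L tau (15 uM unlabeled plus 0.24 uM Alexa 594-labeled, final) in 100 mM sodium acetate pH 7 was mixed with compound and 20 uM heparin and incubated 6 hr at 37 C.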
Sfp inh: blocks B. subtilis Sfp PPTase activity; AID 1490; Biochemical Sfp PPTase activity, qHTS; Potency, µM, for inactives: largest response in the series, negative = inhibition, usual class: inhibitors; actives 3.5% (n = 310,000); Q9F4F7;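 note: the enzyme is Sfp with the accession as filed and its product quenches rhodamine fluorescence; potency is the fitted concentration of half-maximal effect; 0% = enzyme reaction without inhibitor and -100% = no enzyme wells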
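Compounds were incubated with enzyme (final 15 nM) for 15 min at room temperature before substrate addition started the reaction. Fluorescence at 525 nm excitation, 598 nm emission was recorded immediately and after 30 minutes.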
An asterisk follows results filed as active; ? = inconclusive; nt = no result given; [ ] = another dose, or the depositor's remark. Compounds with a hit are over-represented: about 5.2% of the library has one in this group of screens. Unless noted, calls come from the whole dose curve; as a rule, active = well fitted curve in the direction sought with a large enough effect; inconclusive = small, poorly fitted or top-dose-only effect, or another doubt; inactive = no such curve, though single readings can be large; an effect the other way counts as inactive or inconclusive. Unless noted, % is set by controls: 0 for no effect and ±100 for the full control effect.

SMILES	Tau fibril FP	Tau ThT inhib	Coupling enz	Tau fluor counter	Sfp inh
CCOc1ccc(N2CC(C(=O)Nc3nnc(CC)s3)CC2=O)cc1 (stereo not given)	nt	nt	3.1	nt	56.2µM*
CC(C)CCNC(=O)Nc1ccc2c(c1)N(Cc1ccccc1)C(=O)c1ccccc1S2	14.1µM*	9.6%	nt	-23.9%	nt
CN(CC(=O)NC(=O)NCc1ccco1)Cc1nc2ccccc2c(=O)[nH]1	-10.9%	-13.2%	-1.6	2.6%	89.1µM*
Cc1ccccc1NC(=O)c1ccc(S(=O)(=O)N2CCCC2)cc1	nt	nt	-0.4	nt	10.6%
O=C(CN1CCOCC1)Nc1c2c(nc3ccccc13)N(Cc1ccccc1)CC2	7.3%	-5.9%	-7.0	-4.8%	2.5%
Cc1c(/C=N/NC(=O)CNc2ccccc2)c2ccccn2c1C(=O)c1ccncc1	?	14.1µM*	5.4	?	18.9%
COc1cc2c(cc1NC(=O)Nc1cccc(C)c1)oc1ccccc12	-1.4%	?	-0.3	7.94µM*[quencher]	3.8%
CSc1ccc(CCNC(=O)Cn2nc(C)n3c(cc4sccc43)c2=O)cc1	-8.3%	-4.5%	nt	8.1%	nt
CCC(=O)N1CCc2cc(S(=O)(=O)N3CCN(c4cc(Cl)ccc4C)CC3)ccc21	nt	nt	nt	nt	-3.7%
O=C(NNC(=S)NC(=O)c1cccnc1)c1ccc(Cl)cc1	3.4%	-16.8%	-0.4	-6.8%	0.7%
C=C(C)COc1ccc(-c2[nH]ncc2Oc2ccccc2OCC)c(O)c1	?	?	-3.5	3.98µM*[quencher]	1.9%
Cc1cccc(CNc2cc(-c3c(C)noc3C)ncn2)c1	nt	nt	4.1	nt	4.8%
CCCCC1=CC2=CC(=O)C(C)(OC(=O)CC)C(=O)C2=CN1CCc1c[nH]c2ccccc12 (stereo not given)	2.1%[11.6 µM]	?	-2.4	2.0%[11.6 µM]	14.6%
CCOc1ccc(NC(c2ccccn2)c2oc(CO)cc(=O)c2O)cc1 (stereo not given)	-8.6%	?	-18.9	-11.3%	3.16µM*
Cc1ccc(F)c(NC(=O)Nc2ccc3snnc3c2)c1	?	2.5%	nt	?	nt
Cc1ccc(NC(=O)/C=C\C(=O)NCC(=O)O)cc1	1.1%	-7.3%	0.3	-1.9%	70.8µM*
O=C1c2ccccc2-c2onc3c(Br)cc(NC4CCCCC4)c1c23	?	11.2µM*	nt	-11.9%	nt
C=CCn1c(C)cc(-c2csc(N)n2)c1C	?	15.8µM*	-8.2	?	39.8µM*
COc1ccccc1CNc1cc(-c2ccccc2Cl)ncn1	nt	nt	1.5	nt	-2.4%
COc1ccc(CCNC(=O)C(C)n2nc(C)c3sc4ccccc4c3c2=O)c(OC)c1 (stereo not given)	7.4%	?	nt	-19.0%	nt
Cc1nn(CC(=O)N2CCN(c3ccccc3)CC2)c(=O)c2cc3cc(F)ccc3n12	0.0%	2.3%	nt	-9.8%	nt
CCCCNc1nc(Oc2ccc(OCC(N)=O)nn2)nc(N2CCOCC2)n1	3.8%	-3.1%	nt	-1.6%	nt
O=S(=O)(c1cccc(NC(=S)Nc2ccc(Br)cc2Cl)c1)N1CCOCC1	?	2.9%	-2.4	-26.1%	44.7µM*
O=[N+]([O-])c1cc(Cl)cc(/C=N/Nc2nc3ccccc3s2)c1O	-2.7%	11.2µM*	0.3	25.1µM*[quencher]	0.2%
COc1ccc(C(=O)NCCNc2ccc([N+](=O)[O-])cc2)cc1	10.3%	?	-2.1	-4.5%	20.9%
SMILES	Tau fibril FP	Tau ThT inhib	Coupling enz	Tau fluor counter	Sfp inh
Cc1cnc(CNc2ncncc2-c2ccc(N(C)C)cc2)cn1	nt	nt	-14.6	nt	79.4µM*
CC(=O)Nc1ccc(N=Cc2nc(-c3ccc(C)cc3)oc2O)cc1	0.8%	4.47µM*	2.3	?	6.2%
Cc1ccc(C)c(-c2cc(C(=O)NC3CC3)c3ccccc3n2)c1	nt	nt	nt	nt	-5.1%
Cc1c(NC(=O)CN2CCN(c3ccc(O)cc3)CC2)c(=O)n(-c2ccccc2)n1C	?	?	-22.2	-18.2%	22.4µM*
CC(C)CN(CC(C)C)C1=N/C(=C\c2ccco2)C(=O)N1c1ccccc1	-8.9%	?	0.3	-23.4%	31.6µM*
COc1ccc(C(=O)N/N=C/c2cc3ccccc3[nH]c2=S)cc1	-6.8%	3.98µM*	0.6	?	-8.4%
Cc1cccc(C)c1NC(=O)C(=O)NCC(c1cccnc1)N1CCc2ccccc21 (stereo not given)	-4.6%	9.4%	nt	-0.7%	nt
O=C(CSc1nc2ccccc2s1)NNC(=O)Nc1ccc(Cl)c(Cl)c1	20µM*	-16.5%	-0.1	?	6.2%
O=C(CC1Sc2ncnn2C1=O)Nc1ccc(Cl)cc1 (stereo not given)	-9.0%	?	2.4	-11.6%	35.5µM*
O=S(=O)(NCc1ccccc1)c1ccc(Cl)cc1	4.3%	-11.5%	2.5	-9.3%	7.2%
O=C(Oc1csc(=S)n1C(=O)c1ccccc1)c1ccccc1	-16.4%	11.2µM*	-0.5	-25.3%	39.8µM*
C=C(C)COc1ccc(-c2[nH]ncc2-c2ccc(OC)c(OC)c2)c(O)c1	8.0%	-9.6%	-10.7	25.1µM*[quencher]	14.5%
O=C(CN1C(=O)c2ccccc2Sc2ccc(C(=O)N3CCOCC3)cc21)Nc1ccc(Cl)cc1F	-3.1%	1.1%	nt	-4.3%	nt
CC(C)(C)c1ccc(NC(=O)Nc2ccc(OCC(=O)N3CCOCC3)cc2)cc1	19.0%	-17.6%	0.0	20µM*[quencher]	9.8%
O=C(O)c1cccnc1Cl	-2.0%	-2.1%	2.8	-1.7%	11.0%
Cc1ccc(S(=O)(=O)/N=C(/Sc2ccccc2C(=O)O)c2ccccc2)cc1	nt	nt	nt	nt	79.4µM*
c1ccc2nc3c(nc2c1)c1ccccc1n3CCN1CCOCC1	-20.1%	-16.2%	-5.2	-12.0%	1.6%
COC(=O)[C@@H](NC(=O)N1CCc2nc(COc3ccccc3)c3c(c2C1)CO[C@@H](C)C3)C(C)C	0.0%[11.6 µM]	2.7%[11.5 µM]	1.0	0.9%[11.6 µM]	6.8%
O=C(CSc1nccn1Cc1ccc(F)cc1)Nc1nc2ccccc2s1	-8.4%	-6.0%	nt	?	nt
Cn1cc(C2=C(c3cn(CCCSC(=N)N)c4ccccc34)C(=O)NC2=O)c2ccccc21	?	3.16µM*	-10.8	12.6µM*[quencher]	50.1µM*
COc1ccc(NC(=O)c2ccc3c(c2)NC(=O)CS3)cc1S(=O)(=O)Nc1ccc(Br)cc1	28.2µM*	0.8%	-0.4	?	17.8µM*
O=C(N/N=C/c1ccc(Br)cc1)c1cc[n+]([O-])cc1	nt	nt	0.9	nt	-7.2%
C[C@@H]1OC(Oc2ccccc2-c2cc(=O)c3c(O)cc(O)c([C@@H]4O[C@H](CO)[C@@H](O)[C@H](O)[C@H]4O)c3o2)[C@H](O)[C@H](O)[C@H]1O (stereo not given in full)	nt	nt	1.6	nt	15.7%
C/C(=N/NC(=O)c1cnccn1)c1ccncc1	6.9%	-1.7%	2.9	-5.4%	-5.1%
COc1cc2nc(C3CCC3)nc(N3CCN(c4ccccn4)CC3)c2cc1OC	-0.9%	-3.7%	1.3	1.2%	79.4µM*
CN=C1S/C(=C\c2ccc(N3CCCC3)c(F)c2)C(=O)N1C	6.2%	?	1.0	?	70.8µM*
